Reference: PubChem BioAssay AID1159580 (chemical genetic matrix, 2015)
Where “and” joins values, the source holds several entries; their conditions need not be identical. Identical values can stand only once. Screen size: about 5,500 compounds; about 2,000 (36%) were called active. About 18% were inconclusive and are not listed. No stated cut-off is given here; in the data, active means normalized growth mostly below about 0.91 (no sharp cut-off); inconclusive means no clear call, values can overlap the other calls; inactive means mostly above about 0.92. The list shows a part of the results.

Assay: chemical genetic growth profiling, strain panel (AID 1159580);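 further: tested at 20 µM; growth read once vehicle control cultures reached saturation at 30 °C; 1 = growth at the plate median or of vehicle wells; lower values mean less growth of the strain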
Conditions: S. cerevisiae deletion strains, growth OD

Measured: normalized growth

COc1ccc2c(c1)OC[C@@H](Cc1ccc(OC)c(OC)c1)[C@H]2O
inactive: locus YAL013W, strain DEP1, hits give low values 0.986 | locus YAL021C, strain ccr4, hits give low values 0.993 | locus YAL026C, strain drs2, hits give low values 1.02 | locus YAL030W, strain snc1, hits give low values 1.01 | locus YBL061C, strain skt5, hits give low values 1 | locus YBR009C, strain hhf1, hits give low values 0.993 | locus YBR021W, strain FUR4, hits give low values 1.06 | locus YBR023C, strain chs3, hits give low values 0.999 | locus YBR171W, strain sec66, hits give low values 1.01 | locus YBR229C, strain ROT2, hits give low values 1 | locus YBR231C, strain swc5, hits give low values 1.01 | locus YBR279W, strain paf1, hits give low values 1.02 | locus YCL011C, strain gbp2, hits give low values 1.01 | locus YCL016C, strain dcc1, hits give low values 1 | locus YCL029C, strain bik1, hits give low values 0.953 | locus YCL061C, strain MRC1, hits give low values 0.98 | locus YCL069W, strain vba3, hits give low values 1.01 | locus YCR088W, strain abp1, hits give low values 0.999 | locus YDL005C, strain med2, hits give low values 0.999 | locus YDL035C, strain GPR1, hits give low values 0.984 | locus YDL040C, strain nat1, hits give low values 0.991 | locus YDL074C, strain BRE1, hits give low values 0.995 | locus YDL101C, strain DUN1, hits give low values 1 | locus YDL134C, strain PPH21, hits give low values 1.06 | locus YDL185W, strain tfp1, hits give low values 0.943 | locus YDL192W, strain arf1, hits give low values 0.967 | locus YDR001C, strain nth1, hits give low values 1 | locus YDR069C, strain doa4, hits give low values 0.992 | locus YDR101C, strain arx1, hits give low values 0.981 | locus YDR159W, strain sac3, hits give low values 0.939 | locus YDR162C, strain NBP2, hits give low values 1.01 | locus YDR195W, strain ref2 1 | locus YDR297W, strain sur2, hits give low values 1 | locus YDR318W, strain mcm21, hits give low values 0.981 | locus YDR334W, strain swr1, hits give low values 1.02 | locus YDR335W, strain msn5, hits give low values 1.01 | locus YDR388W, hits give low values 0.969 | locus YDR392W, strain spt3, hits give low values 0.929 | locus YDR502C, strain sam2, hits give low values 0.983 | locus YEL003W, strain gim4, hits give low values 1.01 | locus YEL037C, strain rad23, hits give low values 1.01 | locus YEL061C, strain CIN8 (second series), hits give low values 1.01 | locus YEL061C, strain CIN8, hits give low values 0.99 | locus YER015W, strain faa2, hits give low values 1.01 | locus YER016W, strain bim1, hits give low values 1.01 | locus YER110C, hits give low values 0.978 | locus YER111C, strain swi4, hits give low values 1 | locus YER155C, strain BEM2 (second series), hits give low values 1.01 | locus YER155C, strain BEM2, hits give low values 0.984 | locus YER167W, strain BCK2, hits give low values 0.957 | locus YFR010W, strain ubp6, hits give low values 1.01 | locus YGL078C, strain dbp3, hits give low values 0.977 | locus YGL086W, strain mad1, hits give low values 0.989 | locus YGL167C, strain pmr1, hits give low values 1.01 | locus YGL173C, strain kem1, hits give low values 1.02 | locus YGL227W, strain vid30, hits give low values 0.999 | locus YGL240W, strain doc1, hits give low values 1.01 | locus YGL248W, strain PDE1, hits give low values 1.03 | locus YGL253W, strain hxk2, hits give low values 1 | locus YGR135W, strain pre9, hits give low values 0.99 | locus YGR252W, strain gcn5, hits give low values 1.01 | locus YHR013C, strain ard1, hits give low values 1.01 | locus YHR027C, strain rpn1, hits give low values 0.999 | locus YHR030C, strain SLT2, hits give low values 0.987 and 0.938 | locus YHR079C, strain IRE1 (second series), hits give low values 0.979 | locus YHR079C, strain IRE1, hits give low values 0.956 | locus YHR094C, strain hxt1, hits give low values 0.978 | locus YHR129C, strain ARP1, hits give low values 0.994 | locus YHR142W, strain chs7, hits give low values 0.975 | locus YHR200W, strain rpn10, hits give low values 0.966 | locus YIL066C, strain RNR3, hits give low values 1.01 | locus YIL073C, strain SPO22, hits give low values 0.919 | locus YIR030C, strain dcg1, hits give low values 0.955 | locus YJL092W, strain hpr5, hits give low values 1.01 | locus YJL095W, strain BCK1 (second series), hits give low values 1.01 | locus YJL095W, strain BCK1, hits give low values 1.04 and 0.939 | locus YJL115W, strain asf1, hits give low values 1.01 | locus YJL129C, strain trk1, hits give low values 0.956 | locus YJL134W, strain LCB3, hits give low values 0.991 | locus YJL154C, strain vps35, hits give low values 1.01 | locus YJL164C, strain tpk1, hits give low values 0.993 | locus YJL166W, strain qcr8, hits give low values 1.01 | locus YJL168C, strain set2, hits give low values 0.997 | locus YJL187C, strain SWE1 (second series), hits give low values 1.01 | locus YJL187C, strain SWE1, hits give low values 1 | locus YJR043C, strain POL32, hits give low values 1.01
active: locus YDR137W, strain rgp1, hits give low values 0.806
